# CHX counter: counter-screen for Shiga toxin inhibitors: cycloheximide protein synthesis inhibition; max response, %; cell reporter, cycloheximide protein synthesis inhibition counterscreen; 300,000 tested, 12% active; AID 2314; in the data active means max response mostly above about 13%, no sharp cut-off; inactive means mostly below about 14%; further: read at 38.3 µM for the half of the compounds with a filed dose; 0% is about no effect
# LmPK inh: blocks Leishmania mexicana pyruvate kinase activity; Q27686; purified LmPK, Kinase-Glo ATP luminescence, 1 h; Potency, µM (highest dose often 57.5 µM), for the others: top-dose activity change, negative = inhibition, actives largely listed as inhibitors; 290,000 tested, 0.37% active; AID 1721; further: potency means the concentration at half of the fitted maximal effect; on the % scale 0 is the no-effect control and ±100 the full control effect
#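 ATP generated from ADP (0.1 mM) and PEP (0.5 mM) by 0.1 nM LmPK over 1 h at room temperature (pH 7.2 imidazole buffer) was detected by coupled luciferase luminescence. Values were normalized to uninhibited and no-enzyme wells.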
# Sm TGR block: inhibitors of Schistosoma mansoni thioredoxin glutathione reductase; Q962Y6; purified TGR, DTNB reduction, TNB absorbance 405 nm; 360,000 tested, 3% active; Potency, µM (series often up to 114 µM), without a hit: at the top dose activity change, negative = inhibition, hits mostly inhibitors; further: potency means the concentration at half of the fitted maximal effect; on the % scale 0 is the no-effect control and ±100 the full control effect; nearly all actives have a fitted effect of over 60% in size
#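 First, TGR (20 nM dispensed) and NADPH were mixed with compound. Second, a 15 min room-temperature incubation followed. Third, further NADPH and then DTNB were added to start the reaction. Finally, TNB absorbance was monitored kinetically.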
# Shiga toxin inh: inhibitors of Shiga toxin in Vero cells. Vero cells, Shiga toxin protein synthesis inhibition reporter. 290,000 tested, 9.2% active. inhibition, % at 38.7 µM; in the data active means inhibition mostly above about 28%, no sharp cut-off; inactive means mostly below about 43%; further: 0% is about no effect
# Giardia FBPA inh: inhibitors of Giardia lamblia fructose-1,6-bisphosphate aldolase; purified Giardia FBPA; Potency, µM (top dose mostly 59.6 µM), without a hit: top-dose activity, negative = inhibition, usual class: inhibitors; A8B2U2; 290,000 tested, 0.71% active; further: potency means the concentration at half of the fitted maximal effect; on the % scale 0 is the no-effect control and ±100 the full control effect; nearly all actives have a fitted effect of over 55% in size
# Target sequence (A8B2U2 whole entry, looked up): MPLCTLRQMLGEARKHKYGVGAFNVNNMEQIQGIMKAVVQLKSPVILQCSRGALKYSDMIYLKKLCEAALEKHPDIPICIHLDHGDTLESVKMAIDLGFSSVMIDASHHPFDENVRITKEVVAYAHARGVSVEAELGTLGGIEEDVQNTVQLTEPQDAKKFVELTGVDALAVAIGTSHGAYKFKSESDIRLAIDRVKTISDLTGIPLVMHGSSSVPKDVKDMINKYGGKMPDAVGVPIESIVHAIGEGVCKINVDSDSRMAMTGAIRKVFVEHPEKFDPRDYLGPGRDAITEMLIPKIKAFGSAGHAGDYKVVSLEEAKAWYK
#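 Giardia FBPA (40 nM reagent) was preincubated 10 min at RT with compound (up to 57.5 uM final), then substrate plus GAPDH/TPI/NAD/arsenate coupling system with diaphorase/resazurin was added; resorufin fluorescence (525/598 nm) was read after 20 min.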
# TbPYK inhibitor: T. brucei pyruvate kinase inhibition; Q57TT1; TbPYK enzyme, Kinase-Glo Plus ATP luminescence, 45 min; Potency, µM (series often up to 76.8 µM), for the others: at the top dose activity, negative = inhibition, actives largely listed as inhibitors; 410,000 tested, 0.12% active; further: potency means the concentration at half of the fitted maximal effect; on the % scale 0 is the no-effect control and ±100 the full control effect; nearly all actives have a fitted effect of over 50% in size
#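 Enzyme and substrate buffer are dispensed first and compound is pin-transferred. ADP at 130 uM final then starts the reaction, which runs 45 min at room temperature. Detection reagent is added for 10 min before luminescence is imaged.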
# Active calls of the source: *; ? = inconclusive; . = not tested or not shown; + = active, no number; [ ] = dose if it differs, or a comment. The sample as a whole holds a higher share of hits than the screen did. Unless noted, the call rests on the fitted dose curve; in most records, active means well fitted curve in the direction sought with a large enough effect; inconclusive means small, poorly fitted or top-dose-only effect, or another doubt; inactive means no such curve, though single readings can be large; an effect the other way counts as inactive or inconclusive.
SMILES,CHX counter,LmPK inh,Sm TGR block,Shiga toxin inh,Giardia FBPA inh,TbPYK inhibitor
Cc1ccccc1N(CC(=O)NCCc1ccccc1)C(=O)c1csnn1,-5,-3%,-10%,-3,.,1%
CCCCOc1ccc(-c2nnn(CCC(=O)N3CCOCC3)n2)cc1,36*,-3%,2%,78*,6%,-11%
Cc1ccc(NC(=O)CSc2nc(-c3ccco3)nc3cc(=O)[nH]n23)cc1,.,.,?,.,.,0%
CS(=O)(=O)N1CCc2cc(-c3csc(NC(=O)Cc4ccccc4)n3)ccc21,7,4%,6%,28,0%,-2%
COc1ccc(-n2nc3c(c2NC(=O)c2cc4ccccc4o2)CS(=O)(=O)C3)cc1,-3,-5%,50µM*,-5,.,-11%
Nc1nc2[nH]cc(CCc3ccc(C(=O)NC(CCC(=O)O)C(=O)O)cc3)c2c(=O)[nH]1 (stereo not drawn),.,.,.,.,.,2%
CCCc1cc(C(=O)Cc2nc3ccccc3s2)c(O)cc1O,12,-3%,9%,24,.,-13%
Cc1cccc(Cn2cccc2CNS(=O)(=O)c2ccc(C)c(C)c2)c1,.,.,-5%,.,.,1%
COc1ccc(OCc2nc(-c3ccc(-n4cccc4)cc3)no2)cc1,.,.,19%,.,.,-3%
S=c1nc(-c2ccccc2)n(CCCn2ccnc2)c2c1CCCC2,-3,2%,45µM*,19,-12%,2%
Cc1ccc(Cl)cc1NC(=O)C1CC(=O)Nc2ncnn21 (stereo not drawn),-3,1%,-22%,2,-3%,1%
COc1ccc(NC(=O)Cn2c(=O)n(-c3ccc(C)c(C)c3)c(=O)c3c(C)c(C)sc32)cc1,.,.,1%,.,.,3%
CN(Cc1ccccc1)C(=O)COC(=O)/C=C/c1ccco1,18,2%[11.5 µM],3.5µM*,53,0%,0%
N#CC(C#N)=C1C=CC=CN1/C(=C\c1ccco1)C(=O)c1ccc(Cl)cc1,-8,-1%,1.4µM*,-13,-5%,?
CCCCc1c(C)c(C#N)c2nc3ccccc3n2c1Cl,-2,4%,3.5µM*,7,5%,.
Cc1ccccc1CC1(CO)CCCN(C(=O)CCCN2CCCCC2=O)C1 (stereo not drawn),17*,5%,-5%,44,-2%,3%
CN(c1cccc(NC(=O)c2cccc([N+](=O)[O-])c2)c1)S(C)(=O)=O,27*,1%,1%,35,-2%,3%
CC(C)CCn1cnc2c(oc3nc4c(cc32)CCCC4)c1=O,24*,-27%,-12%,14,2%,0%
CC(C)CC(=O)Nc1ccc2nn(-c3ccccc3)nc2c1,66*,-1%,6%,53*,-17%,-9%
CCOC(=O)C1(Cc2cccc(OC)c2)CCCN(Cc2cc(OC)c(O)c(OC)c2)C1 (stereo not drawn),12,1%,?,-8,?,-2%
Cc1ccc(Nc2nc(N)nc(CSc3ncccn3)n2)cc1,29*,-5%,-2%,68*,2%,-5%
F/C(COc1ccc2c(c1)[nH]c1ccccc12)=C1/CN2CCC1CC2,36*,.,.,57*,0%,-8%
Nc1cccnc1Oc1ccccc1F,-1,3%,15%,-4,0%,-1%
COc1cccc(-c2nc(CS(=O)CC(=O)NC3CCCCC3)c(C)o2)c1 (stereo not drawn),-2,-2%,18µM*,11,4%,4%
COc1ccc(-c2c3c(=O)n(C)c(=O)n(C)c3c3n2-c2ccccc2NC3c2ccc(O)cc2O)cc1 (stereo not drawn),.,.,4%,.,.,-3%
CCN(CC)C(=O)COC(=O)c1cc(-c2ccco2)nc2ccccc12,-1,-6%,1.8µM*,15,2%,-16%
CC(=O)/C=C/c1ccc2ccccc2n1,22*,-27%,89µM*,28,.,-6%
CC(C)(Oc1ccc(Cl)cc1)C(=O)O/N=C(\N)c1ccncc1,2,-1%,3%,-6,6%,-8%
O=C(N/N=C/c1ccco1)c1cc2ccccc2o1,42*,1%,-3%,59*,0%,1%
